An excerpt weighted towards active compounds, which were near 2.2% of everything screened.
PvdQ inh: P. aeruginosa PvdQ acylase inhibitors, primary screen, biochemical, fluorescence, plate reader and imaging, single point | purified PvdQ acylase | inhibition, % at 10 µM | AID 488965, 2010 | actives 0.063% (n = 340,000); in the data active means inhibition above about 30%, passing the limit was not always enough
Mot1-301 SUMO: yeast Mot1-301 growth rescue at high temperature, primary screen, SUMOylation pathway inhibitor project, S. cerevisiae, ATP luminescence, 38.5C | S. cerevisiae Mot1-301 growth rescue; percent above DMSO median, 100 means doubled | growth rescue, % at 18.8 µM | actives 1% (n = 320,000) | AID 2716, 2010;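 active means every valid replicate shows activation above 250% relative to neutral control wells; inactive means the rest, any valid replicate at or below 250%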
PHOSPHO1 block: PubChem AID 1565; recombinant PHOSPHO1, absorbance phosphatase assay; inhibition, % at 13.3 µM; actives 1.1% (n = 290,000); in the data active means inhibition above about 60%
JMJD2C inh: inhibitors of GASC-1 histone demethylase, primary screen, biochemical, fluorescence, DELFIA europium; GST-JMJD2C(1-420) H3K9me3 demethylation; inhibition, % at 2.35 µM; actives 0.069% (n = 330,000); AID 2099, 2009;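 active means more than half of a compound's replicate wells show inhibition beyond 50%, single wells judged on their own value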;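 further: signal counts dimethyl H3K9 product captured on neutravidin plate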
Target sequence (Q9H3R0 1-420 limits assumed): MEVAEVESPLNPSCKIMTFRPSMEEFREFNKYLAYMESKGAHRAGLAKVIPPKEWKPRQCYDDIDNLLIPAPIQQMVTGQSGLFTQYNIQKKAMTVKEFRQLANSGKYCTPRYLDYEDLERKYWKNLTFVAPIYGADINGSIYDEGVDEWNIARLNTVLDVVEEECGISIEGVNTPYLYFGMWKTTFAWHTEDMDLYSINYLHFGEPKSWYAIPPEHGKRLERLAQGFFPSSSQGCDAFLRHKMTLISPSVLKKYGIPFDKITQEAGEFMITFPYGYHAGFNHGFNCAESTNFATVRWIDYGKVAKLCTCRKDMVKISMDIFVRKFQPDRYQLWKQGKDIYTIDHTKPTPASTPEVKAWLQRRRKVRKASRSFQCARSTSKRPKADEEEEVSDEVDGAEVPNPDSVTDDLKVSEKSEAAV
HDAC3 inh: HDAC3 deacetylase inhibitors, primary screen, biochemical, fluorescence, cell-free homogeneous; recombinant HDAC3, fluorogenic peptide/trypsin coupled; inhibition, % at 8.3 µM; actives 0.15% (n = 320,000); in the data active means inhibition above about 26%, passing the limit was not always enough
p-CIP stab down: p/CIP-EGFP fusion destabilizers, primary screen, fluorescence, F442A cells | Q05BA5 | 16 h | decrease of EGFP signal, % at 10 µM | actives 0.01% (n = 290,000);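 active means EGFP signal decrease of at least 30% at 10 µM or well 3 SD below plate mean, unless failing retest; inactive means the rest, including hits failing retest or dose response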
Each line names hits and unclear results; the compound was inactive in the other large screens.

O=C(Nc1c(F)c(F)c(F)c(F)c1F)NC1CCCCC1	Mot1-301 SUMO 699
O=C1NCCCC1C(=O)N/N=C/c1cccc(O)c1 (stereo not drawn)	none
COc1ccccc1/C=C/C=N/n1c(-c2ccc(C)cc2)n[nH]c1=S	PHOSPHO1 block 85.9
O=C(CCCc1nc2ccccc2s1)Nc1nccs1	PHOSPHO1 block 92.3
CCOC(=O)CSC1=C(C#N)C(c2ccc(F)cc2)C(C(C)=O)=C(C)N1 (stereo not drawn)	PHOSPHO1 block 79
CN(C)CCN(Cc1ccccc1)S(=O)(=O)c1ccc(-c2ccc(=O)[nH]n2)s1	none
CCc1ccc(NC(=O)CN(C)S(=O)(=O)c2ccc3[nH]c(=O)oc3c2)cc1	none
Cc1ccc(OCC(=O)NC(=S)Nc2ccc(Br)c(C)n2)cc1	PHOSPHO1 block 84
O=C(CCNC(=O)C1CCN(S(=O)(=O)c2ccc(F)cc2)CC1)NCCc1ccc(Cl)cc1	PHOSPHO1 block 64
CC1(C)CC(NC(=O)c2cc(S(=O)(=O)N3CCCCC3)ccc2Cl)CC(C)(C)N1	none
O=C(CC1C(=O)NCCN1Cc1cccc(F)c1)NC1CCCCC1 (stereo not drawn)	none
COc1ccccc1/C=C\C=N\n1c(C2CCCCC2)n[nH]c1=S	none
Cc1ccc(-c2cc(-c3ccccc3)[nH]c(=S)c2C#N)cc1	none
Cc1cc(C)n2nc(SCC(=O)c3cc(C)n(-c4cc(C)on4)c3C)nc2n1	PHOSPHO1 block 102
Oc1ccc(C(=S)N2CCCCC2)cc1	none
CCc1n[nH]c(=S)n1/N=C/c1cc(Br)c(OC)cc1OC	PHOSPHO1 block 60.3
Cc1nc2nc(SCC(=O)NCCCN3CCCCC3)nn2c(C)c1Cc1ccccc1	none
Cc1ccc(S(=O)(=O)N(CC(=O)N2CCCCCC2)c2ccccc2)cc1	none
CC1(C2CC2)NC(=O)N(CC(=O)Nc2cc(S(=O)(=O)N3CCCCC3)ccc2Cl)C1=O (stereo not drawn)	none (no result: PHOSPHO1 block, p-CIP stab down)
O=C(NNc1ccccc1)C(=O)NNS(=O)(=O)c1ccc([N+](=O)[O-])cc1	Mot1-301 SUMO 368.5
CCOC(=O)c1c(S(=O)(=O)N2CCCC(C)C2)c(C)n(C)c1C (stereo not drawn)	none
O=c1[nH]c(C(F)(F)F)nc2c1nnn2Cc1ccccc1F	none
S=C1NC2=C(CCC/C2=C\c2ccc(Cl)cc2)C(c2ccc(Cl)cc2)N1 (stereo not drawn)	PHOSPHO1 block 91.8
Cc1cc(C)n2c(SCC(=O)Nc3ccc(F)cc3)nnc2n1	PvdQ inh inconclusive
CC1=Nc2ccc3ccccc3c2C1(C)C	PHOSPHO1 block 63
N#CN(Cc1ccccc1)Cc1ccccc1	PvdQ inh 92
CCN1CCN(C(=S)c2ccc(Cl)c(Cl)c2)CC1	PHOSPHO1 block 95
COC(=O)C1C(=O)OC(C)(C)C1C(C)C(=O)c1ccc(C)cc1C (stereo not drawn)	PHOSPHO1 block 60
O=c1[nH]c(=O)c2[nH]c(=O)n(-c3ccccc3)c2[nH]1	none (no result: Mot1-301 SUMO, PHOSPHO1 block, JMJD2C inh, HDAC3 inh, p-CIP stab down)
O=C(COc1cccc2cccnc12)NNC(=O)Nc1ccccc1	PHOSPHO1 block 61
CCCCCN(C(=O)CCC(=O)OCC(=O)c1cccc(OC)c1)c1c(N)n(CCCC)c(=O)[nH]c1=O	JMJD2C inh 58.7
CC(C)c1ccc(OCC(=O)N2CCN(C(=O)c3ccco3)CC2)cc1	none
COc1ccc([C@@H]2[C@@H]3C(=O)N(C(C)(C)C)C(=O)[C@@H]3[C@]3(C)C(=O)N(c4cccc(C)c4)C(=O)N23)cc1	Mot1-301 SUMO 280
CCOC(=O)c1[nH]c2ccc(OC)cc2c1NC(=O)CCN1CCC(C)CC1	PHOSPHO1 block 71 (no result: PvdQ inh)
CCCCCN(C(=O)CCC(=O)OCC(=O)c1ccc(F)c(F)c1)c1c(N)n(CCCC)c(=O)[nH]c1=O	none (no result: PHOSPHO1 block, p-CIP stab down)
CCOC(=O)CSC1=C(C#N)C(c2ccc(C)cc2)C2=C(CCCC2=O)N1 (stereo not drawn)	PHOSPHO1 block 92
O=C(NC1CCN(S(=O)(=O)c2ccc(F)cc2)CC1)c1cccnc1	none

Screening data as filed in PubChem.
